Sfp PPTase inh – inhibitors of Bacillus subtilis Sfp phosphopantetheinyl transferase | Q9F4F7 | AID 1490 | Biochemical Sfp PPTase activity, qHTS | Potency, µM, usual class: inhibitors | 310,000 compounds, 3.5% hits;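 also: the enzyme is Sfp with the accession as filed and its product quenches rhodamine fluorescence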
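Buffer: 50 mM Hepes-Na pH 7.6, 10 mM MgCl2, 0.01% Nonidet P-40, 0.01% BSA. Enzyme 15 nM, pre-exposed to compound 15 min; substrates then added and fluorescence change tracked over 30 min.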
G9a block – blocks human histone lysine methyltransferase G9a; Q96KQ7; G9a H3K9 monomethylation, AlphaScreen, 2 h; Potency, µM (top dose mostly 102 µM), hits mostly inhibitors; 350,000 compounds, 8.8% hits; AID 504332; also: nearly all actives have a fitted effect of over 75% in size
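Quantitative HTS format: methyltransferase activity on a biotin-tagged H3K9 peptide is measured by AlphaScreen, using a rabbit anti-monomethyl-H3K9 antibody with streptavidin donor and anti-IgG acceptor beads. Final levels are 20 nM enzyme, 500 nM peptide, 20 uM SAM; 2 h RT.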
BAZ2B block – BAZ2B (human) inhibition. AID 504333. AlphaScreen BAZ2B-H3K14Ac peptide displacement. Q9UIF8. 360,000 compounds, 4.4% hits. Potency, µM (titrated, usually from 114 µM), usual class: inhibitors; also: nearly all actives have a fitted effect of over 60% in size
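AlphaScreen displacement: compounds (up to 110uM) incubated 30 min at room temperature with a preformed 50 nM BAZ2B/50 nM biotinylated H3K14Ac peptide complex in PBS pH 7.4 with Tween-20. Donor and acceptor beads at 10 ug/mL final added, 20 min light-protected before reading.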
HP1b binding inh – HP1-beta chromodomain-methylated histone interaction inhibition; AID 540317; AlphaScreen HP1-beta / biotin-H3K9me3 peptide binding; 390,000 compounds, 0.56% hits; Potency, µM (doses to about 114 µM), hits mostly inhibitors; also: nearly all actives have a fitted effect of over 70% in size
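Compound inhibition of the preformed complex between 50 nM HP1-beta and 50 nM biotinylated H3K9me3 peptide was read by AlphaScreen. Buffer was PBS pH 7.4 with 0.01% Tween-20. Incubations ran 30 min at room temperature, with 10 ug/mL donor/acceptor beads.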
L3MBTL1 inh – L3MBTL1 (human) inhibition; Q9Y468; AlphaScreen L3MBTL1–H3K9me1 peptide binding; Potency, µM (highest dose often 57.1 µM), actives largely listed as inhibitors; 230,000 compounds, 0.66% hits; also: nearly all actives have a fitted effect of over 60% in size
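AlphaScreen assay: L3MBTL1 (50 nM final) was preincubated 30 min at room temperature with biotinylated H3(1-15)K9me1 peptide (75 nM final), then 30 min with library compounds; streptavidin donor and nickel chelate acceptor beads (10 ug/mL final) added, 30 min dark.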
JMJD2A Tudor – JMJD2A Tudor domain (human) inhibition; 390,000 compounds, 4.4% hits; AlphaScreen JMJD2A-Tudor / H3K4me3 peptide binding; Potency, µM (doses to about 114 µM), most hits filed as inhibitors; O75164; also: nearly all actives have a fitted effect of over 50% in size
Hits are given with their value; . = inactive; ? = inconclusive; / = not tested or not shown; ! = not active in a repeat; [ ] = another dose, or the depositor's remark. In the library only some 12% were active in any assay of this set; here they are far more common. Calls follow the shape of the dose curve; as a rule, active = well fitted curve in the direction sought with a large enough effect; inconclusive = small, poorly fitted or top-dose-only effect, or another doubt; inactive = no such curve, though single readings can be large; an effect the other way counts as inactive or inconclusive.

SMILES	Sfp PPTase inh	G9a block	BAZ2B block	HP1b binding inh	L3MBTL1 inh	JMJD2A Tudor
S=c1[nH]nc(-c2ccccc2Cl)n1CC1CCCO1 (stereo not drawn)	?	5.01µM	.	.	.[11.4 µM]	39.8µM
Cc1ccc(C2CC(=O)n3nc(-c4cccc(C)c4)nc3S2)cc1 (stereo not drawn)	/	.	.	.	/	.
CCOc1ccc(OCC)c(NS(=O)(=O)c2c(C(=O)N3CCC(C)CC3)c(C)n(C)c2C)c1	/	.	.	.	/	.
Cc1oc(/N=C/c2ccc(Cl)cc2Cl)c(C#N)c1C	.	44.7µM	.	.	.	.
Cc1nn(-c2ccccc2)c(N)c1N=Nc1ccccc1	.	44.7µM	31.6µM	?	.	56.2µM
O=C(N/N=C/c1ccco1)C1CC1c1ccccc1 (stereo not drawn)	.	.	50.1µM	?	?	?
Cc1cccnc1NC(=O)Nc1cccs1	.	.	.	.	/	.
CCC(=O)N1CCc2cc(S(=O)(=O)CCC(=O)Nc3cccc(F)c3)ccc21	.	22µM	.	.	.	.
CCN(CC)CCCN=C1N[C@@H](c2cccc(C(F)(F)F)c2)C(C(=O)OC)=C(C)N1CC	/	/	/	.	.	25µM
O=C(CSc1nnc(NC2CCCCC2)s1)NN1C(=O)NC2(CCCCC2)C1=O	.	45µM	.	.	.	?
CCOC(=O)c1ccc(NS(=O)(=O)c2cn(C)c(C)n2)cc1	/	.	.	.	/	.
COC(=O)c1ccc2c(c1)C(C)(C)C(/C=C/c1ccc(O)cc1)=[N+]2C	45µM	7.1µM	28µM	?	.	50µM
COc1cc(F)cc(F)c1[S+](=O)([O-])N1CCN([S+](=O)([O-])c2ccc3c(c2)OCCO3)CC1	/	/	/	/	/	.
COc1cc(OC)cc(N2C(=O)CSC23C(=O)Nc2ccccc23)c1 (stereo not drawn)	/	?	.	.	/	.
CCCOC(=O)c1c(NC(=O)C(C)Sc2nc(-c3ccccc3)cc(C(F)(F)F)n2)sc(C(=O)N(C)C)c1C (stereo not drawn)	/	11µM	.	.	/	.
COc1ccccc1-n1c(=S)[nH]c2c(sc(=S)n2-c2ccccc2C)c1=O	.	?	.	?	/	79µM
CCOc1ccc(CCNC(=O)CCN2N=C(c3ccc(OC)cc3)CCC2=O)cc1OCC	/	.	.	.	/	.
COc1ccc(S(=O)(=O)N2CCOCC2)cc1C(=O)Nc1ccc(N2CCCCCC2)cc1	/	/	/	?	/	10µM
Cc1cc(NC(=O)CSc2nc(-c3cccs3)cc(C(F)(F)F)n2)no1	.	.	.	.	.	.
Cc1ccc(-n2nc(-c3ccccc3)c3cnc4cc5c(cc4c32)OCO5)cc1C	/	.	/	.	/	.
CC1=CC(c2ccccc2)n2nc(NS(=O)(=O)c3ccc(C)cc3)nc2N1 (stereo not drawn)	.	18µM	?	.	.	.
O=C(Nc1ccc(S(=O)(=O)Nc2nccs2)cc1)c1cccc(F)c1	.	.	.	.	/	.
CCCCN1CCCc2cc(CN(CCCN3CCOCC3)C(=O)Nc3ccc(CC)cc3)ccc21	/	8.91µM	?	.	/	7.94µM
CCc1ccc(N=C2NC(=O)CC(C(=O)Nc3ccc(OC)cc3)S2)cc1 (stereo not drawn)	/	?	.	.	/	?
COc1cccc2cc(C(=O)NNC(=O)c3ccc(Br)cc3)c(=O)oc12	.	45µM	.	?	.	79µM
SMILES	Sfp PPTase inh	G9a block	BAZ2B block	HP1b binding inh	L3MBTL1 inh	JMJD2A Tudor
CCOC(=O)N1CCN(CC(O)COCC2=CCC3CC2C3(C)C)CC1 (stereo not drawn)	79µM	/	50µM	?	.	3.5µM
N#C/C(=C\C=C\c1ccccc1[N+](=O)[O-])C(=O)NCc1ccccc1	.	39.8µM	?	?	/	?
CCN(CC)C(=O)Cn1c(=O)n(Cc2ccc(C(=O)NCCCOC)cc2)c(=O)c2ccccc21	/	.	?	.	/	.
CC(C)C[C@@H](CNCC(=O)[C@H](Cc1c[nH]c2ccccc12)NC(=O)c1[nH]cnc1C(=O)N[C@@H](C)CN)NC(=O)c1nc[nH]c1C(=O)N[C@@H](CC(=O)O)C(=O)O	/	/	/	.	/	20µM
Cc1ccc(Cn2c(CCNc3nc(-c4ccc(C)cc4)cs3)nc3cc(C(=O)NCCCO)ccc32)cc1	/	/	/	.	/	?
Cc1cccc(-n2c3nc(=O)[nH]c(=O)c-3cc3ccc(Cl)cc32)c1C	/	.	/	.	/	.
O=C(Nc1ccccc1)C(Cc1ccccc1)c1ccccc1 (stereo not drawn)	/	/	/	.	/	.
CC(C)Cc1nnc(NC(=O)c2cccc(S(=O)(=O)N3CCN(C)CC3)c2)s1	/	39.8µM	.	.	.	.
CCOc1ccc(OCC)c(NS(=O)(=O)c2c(C(=O)N3CCCCCC3)c(C)n(C)c2C)c1	/	.	?	.	/	.
CCOCCCNC(=O)N1CCN(S(=O)(=O)c2ccc3c(ccn3C)c2)CC1	/	.	.	.	/	.
CCOc1ccccc1NC(=O)CCc1c(C)nn(-c2ccc(N3CCOCC3)nn2)c1C	/	.	.	.	/	.
COc1ccc(C2C=C(c3ccc(C)cc3)Nc3ncnn32)cc1 (stereo not drawn)	?	?	?	.	.	.
COc1ccc(Nc2nc(N)nc(CN3CCC(C)CC3)n2)cc1	.	20µM	.	.	/	.
COc1ccccc1N/N=C/c1ccc2c(c1)OCO2	.	7.1µM	?	.	.	?
O=S(=O)(c1ccc2ncccc2c1)N1CCN(c2nc(-c3cccs3)nc3ccccc23)CC1	/	/	/	.	/	.
Nc1nnc(SCC(=O)Nc2ccccc2C(F)(F)F)s1	/	.	.	.	/	.
CC1=NN(Cc2ccccc2)C(=O)/C1=C\c1ccc(N(C)C)cc1	.	11µM	10µM	?	?	?
COc1ccc(C(=O)NC2=Nc3ccccc3N=C(C)C2c2ccccc2)cc1 (stereo not drawn)	.	?	.	.	.	.
CCOC(=O)c1ccc(N=C2SC(C(=O)Nc3ccccc3)CC(=O)N2C)cc1 (stereo not drawn)	/	.	.	.	/	.
CCOc1ccc(Sc2cc(C(=O)NC(C)CC)c3ccccc3n2)cc1 (stereo not drawn)	/	.	.	.	/	.

Screening results: PubChem BioAssay, National Center for Advancing Translational Sciences (NCATS)
